CYP2C9 act: human CYP2C9 activators, primary screen, biochemical, luminescence; recombinant CYP2C9, luciferin-H conversion; hits give high values; factor 1 = untreated enzyme, 0 = blocked; activation factor at 5 µM; 1.4% of 96,000 active;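 active means activation factor of 2 or more for CYP2C9 at a 5 µM dose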;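 further: 0 = sulfaphenazole-blocked wells and 1 = vehicle-only wells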
PostGolgi yeast: phenotypic screen on post-Golgi transport, primary screen. post-Golgi transport phenotypic cell assay. inhibition, % at 10 µM. 0.9% of 98,000 active. AID 739, 2007;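 further: yeast cells grown in 1536-well plates; yeast grown about 18 h at 30C before absorbance read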
PostGolgi ctrl: growth inhibition of yeast control strain, primary screen, counter-screen for post-Golgi transport modulator project; efflux-deficient yeast background strain, growth absorbance A615, 16 h; inhibition, % at 10 µM; 5% of 98,000 active
CYP2C19 act: human CYP2C19 activators, primary screen, biochemical, luminescence; recombinant CYP2C19, luciferin-H EGE luminescence; hits give high values; 0 = fully inhibited enzyme, 1 = untreated enzyme; activation factor at 5 µM; 96,000 tested, under 10 active;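 active means activation factor of at least 2 at 5 µM in the primary screen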;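 further: 0 = wells with 2.5 mM tranylcypromine and 1 = vehicle-only wells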
Target sequence (P33261 whole entry, looked up): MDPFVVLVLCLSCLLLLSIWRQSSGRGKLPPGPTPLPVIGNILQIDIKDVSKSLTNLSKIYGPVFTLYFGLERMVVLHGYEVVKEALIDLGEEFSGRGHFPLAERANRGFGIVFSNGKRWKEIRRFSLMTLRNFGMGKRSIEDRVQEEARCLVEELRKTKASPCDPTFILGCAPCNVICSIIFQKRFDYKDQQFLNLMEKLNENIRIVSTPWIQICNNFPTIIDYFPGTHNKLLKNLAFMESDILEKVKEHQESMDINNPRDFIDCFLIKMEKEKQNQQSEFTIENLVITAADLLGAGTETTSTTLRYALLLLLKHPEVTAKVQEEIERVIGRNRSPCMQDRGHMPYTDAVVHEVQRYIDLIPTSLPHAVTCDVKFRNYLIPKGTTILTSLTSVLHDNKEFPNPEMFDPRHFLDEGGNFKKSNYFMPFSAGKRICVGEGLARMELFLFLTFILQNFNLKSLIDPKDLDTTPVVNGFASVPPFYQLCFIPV
CYP2C19 inhib: blockers of cytochrome P450 2C19 activity – biochemical, luminescence, ADME assay, primary screen; CYP2C19 Supersomes, luciferin-H EGE luminescence, 30 min; inhibition, % at 5 µM; 21% of 96,000 active; AID 778, 2007;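 active means CYP2C19 inhibition above a set limit at 5 µM in the primary screen, cut at about 50% in these data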;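 further: plate controls were negative control wells for no effect and 2.5 mM tranylcypromine positive control for full effect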
CYP2C9 inhib: blockers of cytochrome P450 2C9 activity – biochemical, luminescence, ADME assay, primary screen. P11712. CYP2C9 Supersomes, luciferin-H conversion. inhibition, % at 5 µM. 20% of 96,000 active. AID 777, 2007;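 active means blocking of liver enzyme CYP2C9 beyond about 50% at 5 µM, limit read from the data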
An asterisk follows results filed as active; nt = no result shown. The list is not random: actives were taken first. Their share in the collection is about 32%. Unless noted, no stated cut-off is given here; in the data, active means inhibition above about 30%; inactive means the rest.

SMILES | CYP2C9 act | PostGolgi yeast | PostGolgi ctrl | CYP2C19 act | CYP2C19 inhib | CYP2C9 inhib
Cc1ccccc1OCC1CN(CN2CCOCC2)C(=O)O1 (centres undefined) | 1.1 | 13.2 | 3.1 | 0.9 | 10.7 | -12.6
CCC(CC)c1nnc(NC(=O)c2ccc(N3CCCC3=O)cc2)s1 | 1 | -0.8 | -1.8 | 1.1 | -11.1 | 3.6
Cc1cc2ncn(-c3ncnc4sc5c(c34)CCC(C)C5)c2cc1C (centres undefined) | 0.6 | 3.6 | 69.8* | 0.2 | 80.1* | 42.6
S=C(NCCc1ccccc1)Nc1ccc(Cl)cc1Cl | 0.5 | -9.6 | 4.2 | 0.1 | 85.6* | 46.3
Cc1csc(N2CCc3ccccc32)n1 | 1.1 | 13.0 | 31.3* | 1.2 | -16.0 | -14.4
Cc1ccccc1Cn1cccc1/C=C1/C(=N)N2C=CSC2=NC1=O | 0.1 | 6.5 | 6.9 | 0.5 | 45.5 | 85.2*
Cc1ccc(Cn2c(CN3CCOCC3)nc3c2c(=O)n(C)c(=O)n3C)cc1 | nt | 4.2 | 0.8 | nt | nt | nt
COc1ccc(S(=O)(=O)N(CCCN2CCCC2=O)Cc2cc3cc(C)c(C)cc3[nH]c2=O)cc1 | 0.3 | -3.4 | 2.6 | 0.8 | 22.5 | 67.6*
CC(=O)Nc1cccc(NC(=O)C2CCCN2C(=O)Nc2ccc(Cl)cc2)c1 (centres undefined) | 0.6 | -7.3 | 5.0 | 0.8 | 17.7 | 42.0
CC1(C)Cc2c(sc3c2c(=N)n(Cc2ccco2)c(=O)n3Cc2ccc(F)cc2)CO1 | 0.8 | 13.9 | 64.2* | 0.9 | 9.8 | 24.2
CCc1cc(-c2n[nH]c(=S)n2N)n(C)n1 | 0.9 | -8.3 | 22.7 | 1 | 4.9 | 6.7
Cn1c(C(=O)N2CCCC(C(=O)N3CCN(C(=O)c4ccco4)CC3)C2)cc2sccc21 (centres undefined) | 0.8 | -3.3 | 7.3 | 0.9 | 9.6 | 24.9
Cc1ccc(NC(=O)c2cc(S(=O)(=O)N3CCCCC3)cs2)cc1 | 0.3 | 0.7 | 6.3 | 0.8 | 19.2 | 68.2*
COc1ccc(C(=O)Nc2sc3c(c2C(=O)NCc2ccco2)CCCC3)cc1OC | 0.1 | -2.4 | 13.9 | 0.5 | 51.0* | 85.9*
CCN(CC)S(=O)(=O)c1ccccc1/C=N\O | 0.9 | -6.6 | -3.2 | 0.5 | 49.2 | 9.7
COc1ccccc1C(CCN(Cc1cccs1)C(C)=O)c1ccco1 (centres undefined) | 0.1 | 0.3 | 38.5* | 0.1 | 92.4* | 90.3*
O=c1oc2ccccc2n1CSc1nc2ccccc2s1 | 0.2 | -10.1 | 18.3 | 0 | 99.8* | 83.9*
COc1ccc(OC)c(NC2c3ncccc3C(=O)N2Cc2ccco2)c1 (centres undefined) | 0.7 | 8.9 | 11.3 | 0.7 | 29.3 | 27.0
N/C(Cc1ccc(Cl)cc1)=N\OC(=O)c1cccc2ccccc12 | 2* | 82.5* | 104.3* | 0.9 | 12.1 | -103.3
Cc1nn(-c2ccccc2)c(Cl)c1C(=O)NCC(=O)O | 1.1 | 0.8 | 3.7 | 1.2 | -17.5 | -13.0
O=C(CSc1nc2c(c(=O)n1-c1ccccc1)SCC2)N1CCOCC1 | 1 | -0.6 | 2.5 | 1 | -2.5 | 3.3
COC(=O)CCN(C)CCC(=O)OC | 1 | -17.7 | 12.8 | 1.1 | -8.4 | -4.1
COc1ccccc1S(=O)(=O)Cc1ccc(C(=O)N2CCCC2)o1 | 1.2 | -7.8 | -0.8 | 0.9 | 6.4 | -16.3
CS(=O)(=O)N1CCC(C(=O)NCCN2CCN(Cc3ccccc3)CC2)CC1 | 1.1 | 31.4* | -3.1 | 1.2 | -16.9 | -14.7
O=C(N/N=C/c1ccc(OCC(=O)N2CCCCC2)cc1)c1ccccc1 | 0.9 | -4.5 | 2.6 | 0.9 | 10.0 | 5.6
SMILES | CYP2C9 act | PostGolgi yeast | PostGolgi ctrl | CYP2C19 act | CYP2C19 inhib | CYP2C9 inhib
CCOCCn1cnc2sc(C(=O)Nc3nc(C)c(C(=O)OCC)s3)c(C)c2c1=O | 0.8 | nt | nt | 0.9 | 5.5 | 18.8
Cc1ccc(-n2c(N)c(C(=O)N3CCCCC3)sc2=S)cc1 | 0.7 | 0.3 | 12.8 | 0.3 | 67.2* | 26.2
COc1cnc(-c2ccccn2)nc1Sc1c(Cl)cccc1Cl | 1.1 | 15.4 | 17.1 | 1.1 | -5.0 | -7.2
CN1CCN(S(=O)(=O)c2cccc(S(=O)(=O)c3ccc(Cl)cc3)c2)CC1 | 2.1* | -5.4 | 0.9 | 1.1 | -9.3 | -113.8
Cc1cc(O)ccc1Nc1nc(-c2sc(N)nc2C)cs1 | 1 | -4.0 | -3.7 | 1 | 3.7 | 1.9
N#CC1=C(N2CCCCC2)c2cc3c(n2C1=O)CCCC3 | 0.5 | -13.1 | 25.8 | 0.5 | 45.1 | 45.9
O=C(OCc1ccc(F)cc1Cl)c1ccccn1 | 0.8 | -0.3 | 0.5 | 0.2 | 80.2* | 17.4
COC(=O)c1sccc1NC(=O)c1cc(-c2ccc(C)cc2C)nc2ccccc12 | 0.4 | 4.8 | -7.9 | 0.9 | 12.4 | 59.2*
CCCC(=O)n1nc(-c2ccco2)nc1N | 1 | 1.1 | -5.2 | 0.9 | 14.5 | 3.7
C=CCn1cc(C(=O)NCCCOCC)c(=O)c2cc(S(=O)(=O)N(CC)CC)ccc21 | 0.4 | -1.3 | 7.2 | 0.8 | 24.2 | 55.7*
CN(CC(=O)Nn1cnnc1)S(=O)(=O)c1ccc(Br)cc1 | 0.7 | -0.9 | 19.9 | 0.2 | 82.7* | 34.8
O=C(N/N=C/c1ccc(O)cc1)c1ccc(COc2cc(Cl)ccc2Cl)o1 | 0.7 | -11.2 | 1.4 | 0.5 | 45.6 | 28.9
O=C(Nc1ccc(Br)cc1)c1ccc(CSC2=NCCS2)cc1 | 0.6 | 1.7 | 34.2* | 0.8 | 18.8 | 35.4
Cn1nc(-c2ccccc2)c(C#N)c1Sc1cccc(Cl)c1 | 0.7 | -7.0 | 11.9 | 0.7 | 31.3 | 28.4
Cc1ccccc1C1NS(=O)(=O)N=C1N (centres undefined) | 0.9 | -3.0 | 9.7 | 1 | 0.7 | 12.4
CN(c1ccc(F)cc1)S(=O)(=O)c1ccc2[nH]cc(C(=O)O)c(=O)c2c1 | 0.8 | 3.8 | -0.3 | 1 | -0.9 | 22.1
Cc1nonc1NCn1nnc2ccccc21 | 0.5 | 5.0 | 2.2 | 0.9 | 13.3 | 47.9
Cc1ccc(N(C(=O)C2CCC(=O)N2)C2(C(=O)NC3CCCCC3)CCCCC2)cc1 (centres undefined) | 1.1 | 12.2 | 6.3 | 1 | 0.4 | -12.2
O=C1CCCC2=C1C(c1ccco1)Nc1ccc(C(=O)c3ccccc3)cc1N2 (centres undefined) | 0.7 | -4.7 | 4.4 | 0.7 | 34.3 | 31.5
COc1ccc(CCNC(=O)CSc2nc(N)c(C#N)c(-c3cccs3)c2C#N)cc1OC | 0.6 | 3.0 | 4.8 | 0.6 | 37.6 | 36.0
C=CCNC(=S)NNC(=O)CCC(O)CCCCC (centres undefined) | 0.6 | -5.2 | -2.0 | 0.8 | 15.2 | 43.1
S=c1[nH]nc(CSCc2ccccc2Cl)n1-c1ccccc1 | 0.2 | -0.5 | -1.3 | 0.3 | 72.3* | 75.6*
Nc1cccc2c1C(=O)N(C(=O)c1ccc(Cl)c(S(=O)(=O)N3CCCCCC3)c1)C2=O | 0.9 | 3.3 | 4.5 | 1 | 3.6 | 11.2
